Screens from PubChem.
An excerpt weighted towards active compounds, which were near 2.9% of everything screened.
ATXN viability: viability counter-screen for ATXN expression inhibitors. Potency, µM (titrated, usually from 56.7 µM), most hits filed as cytotoxic. AID 651635. S2 cells (HEK-293 line with an ATXN2-luciferase reporter) viability, CellTiter-Fluor protease fluorescence, 24 h. hit rate 0.49% among 400,000; further: nearly all actives have a fitted effect of over 40% in size
Nrf2 ARE act: activates Nrf2 signaling; AREc32 ARE-luciferase reporter (MCF7-derived line), luminescence, 24 h; Potency, µM (series often up to 46.1 µM), for inactives: at the top dose activation, most hits filed as activators; hit rate 0.31% among 410,000; AID 624171; further: % of control where 0% means no effect; nearly all actives have a fitted effect of over 65% in size
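Steps: seed AREc32_Fluc cells (1000/well, 5% FBS OPTI-MEM); incubate overnight at 37 deg C; add 23 nL compound; incubate 24 hr; add Steady-Glo; hold 30 min RT; read luminescence.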
ATXN2 expr inh: ATXN2 expression inhibition | HEK-293 ATXN2-luciferase reporter, luminescence, 24 h | Potency, µM (doses to about 57 µM), for the others: at the highest dose activity change, negative = inhibition, actives largely listed as inhibitors | hit rate 0.72% among 360,000; further: on the % scale 0 is the no-effect control and ±100 the full control effect; nearly all actives have a fitted effect of over 55% in size
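qHTS (up to 57 uM final) was run with 24 h compound exposure of reporter cells at 37 °C. Each well was multiplexed: SteadyGlo luminescence measured ATXN2-luciferase expression after a fluorogenic Gly-Phe-AFC viability readout (25 uM final).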
Nrf2 inh: blocks Nrf2 signaling; A549 ARE-Fluc reporter, luciferase luminescence, 18-24 h; Potency, µM (series often up to 46 µM), inactives show top-dose activity change, negative = inhibition, most hits filed as inhibitors; hit rate 2.1% among 360,000; AID 504444; further: on the % scale 0 is the no-effect control and ±100 the full control effect; nearly all actives have a fitted effect of over 60% in size
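Two sequential reads on A549 ARE_Fluc cells exposed to compound for 18-24 h: a CellTiter-Fluor fluorescence read for viability, then a luciferase luminescence read for Nrf2/ARE activity.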
A549 tox-1: A549 cytotoxicity, counter-screen for Nrf2 inhibitors; hit rate 0.16% among 390,000; Potency, µM (titrated, usually from 46 µM), inactives show top-dose activity change, negative = cytotoxicity, most hits filed as inhibitors; A549 ARE-Fluc cells, CellTiter-Fluor viability, 18-24 h; AID 504648; further: on the % scale 0 is the no-effect control and ±100 the full control effect
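Cytotoxicity counterscreen: CellTiter-Fluor fluorescence was measured in A549 ARE_Fluc cells after 18-24 h of compound exposure in a concentration series. The subsequent BugLite luminescent read reports ARE-luciferase activity.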
FLuc enzyme inh: firefly luciferase inhibition, Nrf2 hit validation; Potency, µM (highest dose often 57.5 µM), for inactives: at the top dose activity change, negative = inhibition, hits mostly inhibitors; shares compounds with Nrf2 inh; purified firefly luciferase, luminescence inhibition; hit rate 4% among 1,400; further: on the % scale 0 is the no-effect control and ±100 the full control effect; nearly all actives have a fitted effect of over 65% in size
Target sequence (P08659 whole entry, looked up): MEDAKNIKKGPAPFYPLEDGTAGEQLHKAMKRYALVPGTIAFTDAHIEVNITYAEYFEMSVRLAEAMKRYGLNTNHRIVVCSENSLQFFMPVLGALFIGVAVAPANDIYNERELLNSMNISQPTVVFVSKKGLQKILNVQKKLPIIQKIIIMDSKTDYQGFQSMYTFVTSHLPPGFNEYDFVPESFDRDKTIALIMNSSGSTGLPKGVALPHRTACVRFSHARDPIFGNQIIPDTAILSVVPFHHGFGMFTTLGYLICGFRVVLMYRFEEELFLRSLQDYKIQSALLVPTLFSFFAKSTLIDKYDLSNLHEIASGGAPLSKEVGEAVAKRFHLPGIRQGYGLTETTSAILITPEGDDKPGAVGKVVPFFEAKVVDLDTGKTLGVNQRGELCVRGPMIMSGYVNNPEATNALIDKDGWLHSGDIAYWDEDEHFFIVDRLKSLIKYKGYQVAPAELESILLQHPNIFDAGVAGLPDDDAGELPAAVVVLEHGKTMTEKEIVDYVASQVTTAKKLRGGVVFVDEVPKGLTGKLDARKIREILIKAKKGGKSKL
A549 tox-2: A549 cytotoxicity, Nrf2 inhibitor counterscreen. shares compounds with Nrf2 inh. hit rate 2% among 1,400. A549 ARE-Fluc cells, cytotoxicity counterscreen. Potency, µM (doses to about 46.1 µM), inactives show top-dose activity change, negative = cytotoxicity, actives largely listed as inhibitors;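 further: cells exposed to compounds for 18 to 24 hours; on the % scale 0 is the no-effect control and ±100 the full control effect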
Nrf2 ARE inh: Nrf2 inhibition confirmed, A549 ARE-luciferase | AID 720524 | shares compounds with Nrf2 inh | Potency, µM (top dose mostly 46.1 µM), without a hit: top-dose activity change, negative = inhibition, actives largely listed as inhibitors | hit rate 74% among 1,400 | A549 ARE-firefly luciferase reporter, luminescence; further: on the % scale 0 is the no-effect control and ±100 the full control effect; nearly all actives have a fitted effect of over 65% in size
An asterisk follows results filed as active. The call rests on the fitted dose curve; in most records, active means well fitted curve in the direction sought with a large enough effect; inconclusive means small, poorly fitted or top-dose-only effect, or another doubt; inactive means no such curve, though single readings can be large; an effect the other way counts as inactive or inconclusive. Potency means the concentration at half of the fitted maximal effect.

Results for Cc1ccc(NC(=O)CN2C(=O)c3cccnc3Sc3ccccc32)cc1C ?
Nrf2 ARE act: 9%; Nrf2 inh: inconclusive; A549 tox-1: 9%; FLuc enzyme inh: inconclusive; A549 tox-2: 1%; Nrf2 ARE inh: 62%

Results for Cc1c(C(=O)N2CCN(Cc3ccc4c(c3)OCO4)CC2)sc2ncnc(N3CCN(c4ccccc4)CC3)c12 ?
ATXN viability: inactive; Nrf2 ARE act: 0%; Nrf2 inh: 1.2µM*; A549 tox-1: 1%; FLuc enzyme inh: -3%; A549 tox-2: -22%; Nrf2 ARE inh: 7.3µM*

Results for CC(C)(C)c1ccc(-c2noc(CCC(=O)NCc3ccco3)n2)cc1 ?
ATXN viability: inactive; Nrf2 ARE act: 6%; Nrf2 inh: 0.018µM*; A549 tox-1: 12µM*; FLuc enzyme inh: 1.2µM*; A549 tox-2: -6%; Nrf2 ARE inh: 0.82µM*

How did CN(Cc1ccc(OC(F)F)cc1)C(=O)c1cccc(S(=O)(=O)N2CCN(Cc3ccccc3)CC2)c1 do in these assays?
ATXN viability: inactive; Nrf2 ARE act: 0%; ATXN2 expr inh: inconclusive; Nrf2 inh: 6.5µM*; A549 tox-1: -17%; FLuc enzyme inh: -1%; A549 tox-2: -23%; Nrf2 ARE inh: 6.5µM*

What do the screens show for `O=C(Nc1c(F)cccc1F)c1cnc(N2CCN(c3ccccn3)CC2)c2ccccc12`?
ATXN viability: inconclusive; Nrf2 ARE act: -1%; ATXN2 expr inh: inconclusive; Nrf2 inh: 9.2µM*; A549 tox-1: inconclusive; FLuc enzyme inh: -10%; A549 tox-2: -11%; Nrf2 ARE inh: inconclusive

Results for CCCc1nnc(NC(=O)c2c(O)c3cccc4c3n(c2=O)CC4)s1 ?
ATXN viability: inconclusive; Nrf2 ARE act: 0%; ATXN2 expr inh: 7%; Nrf2 inh: -21%; A549 tox-1: -17%

What do the screens show for `Cc1nnsc1C(=O)NC1CCCc2c1cnn2-c1ccc(C(C)(C)C)cc1` (stereo not drawn)?
ATXN viability: inactive; Nrf2 ARE act: -1%; ATXN2 expr inh: -23%; Nrf2 inh: 2.1µM*; A549 tox-1: inconclusive; FLuc enzyme inh: inconclusive; A549 tox-2: -13%

Results for CN1CCC(OC(=O)c2ccccc2Cl)CC1 ?
ATXN viability: inactive; Nrf2 ARE act: 0%; ATXN2 expr inh: 0%; Nrf2 inh: 13%; A549 tox-1: 6%

Results for CN(C)c1ccc(/C=C/c2cccc[n+]2[O-])cc1 ?
Nrf2 ARE act: 0%; ATXN2 expr inh: -19%; Nrf2 inh: 10%; A549 tox-1: -6%

How did COCCOc1cc(NC(=O)c2ccccc2)c(Cl)cc1Cl do in these assays?
ATXN viability: inactive; Nrf2 ARE act: 0%; ATXN2 expr inh: -22%; Nrf2 inh: -4%; A549 tox-1: 7%

Results for O=C(Nc1ccncc1)c1cccc(S(=O)(=O)N2CCc3ccccc32)c1 ?
ATXN viability: inactive; Nrf2 ARE act: 3%; ATXN2 expr inh: inconclusive; Nrf2 inh: 8.2µM*; A549 tox-1: -20%; FLuc enzyme inh: 0%; A549 tox-2: -12%; Nrf2 ARE inh: 7.3µM*

Results for Cc1cccc(-n2ncc3c2CCCC3NC(=O)C2(C(N)=O)CC2)c1C (stereo not drawn) ?
ATXN viability: inactive; Nrf2 ARE act: -1%; ATXN2 expr inh: -23%; Nrf2 inh: 2.3µM*; A549 tox-1: -8%; FLuc enzyme inh: -2%; A549 tox-2: -5%; Nrf2 ARE inh: 3.7µM*

What do the screens show for `CCc1ccc(OCc2nnc(NC(=O)c3cccs3)s2)cc1`?
ATXN viability: inactive; Nrf2 ARE act: 0%; ATXN2 expr inh: 9%; A549 tox-1: 8%

How did COc1ccccc1C#CC1=CC(=O)C[C@H](c2ccc(F)cc2)C1 do in these assays?
ATXN viability: inactive; Nrf2 ARE act: inconclusive; ATXN2 expr inh: -20%

Results for COc1ccc(CCNC(=O)COc2ccc(N(C)S(=O)(=O)c3ccc(Cl)cc3)cc2)cc1 ?
ATXN viability: inactive; Nrf2 ARE act: 3%; ATXN2 expr inh: inconclusive; Nrf2 inh: 3.7µM*; A549 tox-1: -4%; FLuc enzyme inh: -1%; A549 tox-2: -7%; Nrf2 ARE inh: 18µM*

How did Cc1ccc(-c2csc(NC(=O)c3cccc([N+](=O)[O-])c3)n2)cc1 do in these assays?
ATXN viability: inactive; Nrf2 ARE act: -1%; ATXN2 expr inh: -19%; Nrf2 inh: inconclusive; A549 tox-1: -5%; FLuc enzyme inh: 2%; A549 tox-2: -12%; Nrf2 ARE inh: 1.5µM*

Results for Cc1ccc(/C=C2\SC(=S)N(CCC(=O)NNC(=O)c3ccccc3O)C2=O)cc1 ?
ATXN viability: inactive; Nrf2 ARE act: -2%; ATXN2 expr inh: inconclusive; Nrf2 inh: inconclusive; A549 tox-1: -15%

What do the screens show for `CC1CCC(C(C)C)C(OC(=O)Cn2c(-c3ccc(F)cc3)[n+](C)c3ccccc32)C1` (stereo not drawn)?
ATXN viability: inconclusive; Nrf2 ARE act: 1%; ATXN2 expr inh: 8.9µM*; Nrf2 inh: 8.2µM*; A549 tox-1: inconclusive; FLuc enzyme inh: -2%; A549 tox-2: inconclusive; Nrf2 ARE inh: 9.2µM*

Results for CN(C)c1ccc(/C=C/c2cc3ccccc3c[n+]2C)cc1 ?
FLuc enzyme inh: -22%; A549 tox-2: inconclusive; Nrf2 ARE inh: 6.5µM*

What do the screens show for `CCOC(=O)N1CCN(C(=O)CSc2cc(C)nc3c(-c4ccccc4OC)c(C)nn23)CC1`?
ATXN viability: inconclusive; Nrf2 ARE act: 8%; ATXN2 expr inh: -9%; Nrf2 inh: inconclusive; A549 tox-1: -4%

How did CCCC[n+]1c(/C=C/c2c(OC)cc(OC)cc2OC)ccc2ccccc21 do in these assays?
FLuc enzyme inh: 2%; A549 tox-2: inconclusive; Nrf2 ARE inh: 1.6µM*
